From PubChem
Hits are enriched below; roughly 21% of the tested compounds scored in any of these assays.
CHX counter: counter-screen for Shiga toxin inhibitors: cycloheximide protein synthesis inhibition | cell reporter, cycloheximide protein synthesis inhibition counterscreen | max response, % | 300,000 tested, 12% active; in the data active means max response mostly above about 13%, no sharp cut-off; inactive means mostly below about 14%; further: read at 38.3 µM for the half of the compounds with a filed dose; 0% is about no effect
NS1 inh: inhibitors of influenza NS1 protein function; Potency, µM (highest dose often 46.1 µM), for the others: at the top dose activity, positive = more growth; 270,000 tested, 0.4% active; calls by dose curve; further: potency means the concentration at half of the fitted maximal effect; actives are rising curves; nearly all actives have a fitted effect of over 50% in size
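Read-out: OD600 growth recovery of NS1-expressing budding yeast. Cells grown overnight at 30C in -URA glucose medium, washed, resuspended and diluted 1:100 in 2% galactose assay medium, pH 6.0. Same strain lacking NS1 served as positive control.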
Shiga inhibitor: blocks Shiga toxin action in Vero cells | Vero cells, Shiga toxin protein synthesis inhibition reporter | inhibition, % at 38.7 µM | 290,000 tested, 9.2% active; in the data active means inhibition mostly above about 28%, no sharp cut-off; inactive means mostly below about 43%; further: 0% is about no effect
Pf growth 96h: P. falciparum growth inhibition at 96 hours | P. falciparum luciferase reporter growth, 96 h | Potency, µM (top dose mostly 28.7 µM), without a hit: top-dose activity change, negative = inhibition, actives largely listed as inhibitors | 320,000 tested, 6.9% active; further: potency means the concentration at half of the fitted maximal effect; on the % scale 0 is the no-effect control and ±100 the full control effect
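Erythrocytes infected with luciferase-expressing P. falciparum were dispensed at 2% hematocrit and 0.05% parasitemia (final), then incubated with compounds 96 hours at 37 C in 5% CO2. Luminescence after detection reagent addition reported growth.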
Pf growth 48h: inhibits P. falciparum growth in the first generation, 48 h; Potency, µM (series often up to 28.7 µM), for the others: at the highest dose activity change, negative = inhibition, usual class: inhibitors; 310,000 tested, 5.9% active; P. falciparum luciferase growth in erythrocytes, 48 h; further: potency means the concentration at half of the fitted maximal effect; on the % scale 0 is the no-effect control and ±100 the full control effect
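Luciferase-expressing P. falciparum in infected erythrocytes (2% hematocrit, 0.1% parasitemia final) in RPMI 1640/0.5% Albumax were exposed to compound for 48 hours at 37 C, 5% CO2; growth read as luminescence.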
Active calls of the source: *; ? = inconclusive; nt = not tested or not shown; [ ] = another dose, or the depositor's remark. Unless noted, the call rests on the fitted dose curve; in most records, active means well fitted inhibition curve with a large enough effect; inconclusive means small, poorly fitted or top-dose-only effect, or another doubt; inactive means no such curve, though single readings can be large or run the other way.

SMILES	CHX counter	NS1 inh	Shiga inhibitor	Pf growth 96h	Pf growth 48h
COc1ccc(CC(=O)Nc2cccc(C(=O)Nc3cccc(C)c3)c2)cc1	11.4	-3.2%	-4.1	?	?
CCCCn1c(N)c(N(CC)C(=O)CSc2nnnn2-c2cc(C)ccc2C)c(=O)[nH]c1=O	7.2	-8.2%	-5.9	?	?
CC(C)(O)[C@@H]1CC(=O)[C@]2(C)[C@H](CC[C@@]3(C)[C@H](c4ccoc4)OC(=O)[C@H]4O[C@]432)[C@@]1(C)/C=C\C(=O)O	nt	nt	nt	39.9%	45.7%
CCOC(=O)Cc1nnc(NC(=O)CSc2ncc(-c3ccccc3)nn2)s1	-1.2	nt	0.6	?	23.6%
CCSc1nncn1/N=C/c1ccc(OC)c(OC)c1	21.1*	-10.3%	32.0*	-4.1%	18.1%
N#CC1=C(N)C2=C(N3CCCCC3)CCCC2C1(C#N)C#N (stereo unspecified)	0.4	-1.6%	20.7	11.7µM*	4.7%
COc1ccc(Cl)cc1NC(=S)NCCSc1ccc(C)cc1	-1.0	-24.0%	-1.4	11.7µM*	-15.6%
Nc1nnc(CCCCCc2nnc(N)s2)s1	9.1	nt	2.0	1.0%	?
C=CCSc1nnc2c(n1)OC(c1c(C)[nH]n(-c3ccccc3)c1=O)Nc1ccccc1-2 (stereo unspecified)	1.4	-8.6%	31.6	20.4%	-0.5%
S=C(NCCc1ccccc1)NCCN1CCOCC1	6.9*	2.4%	16.0	-8.2%	47.1%
O=[N+]([O-])c1cccc(CSc2nc3ccccc3[nH]2)c1	13.2*	-17.3%	38.0	65.1%	-37.6%
Cc1cc(C(=O)N2CCN(C(c3ccccc3)c3ccccc3)CC2)no1	1.1	-30.4%	13.1	?	9.28µM*
CCOc1ccc(NC(=O)CSCC(=O)O)cc1	12.5	2.2%	-16.0	nt	12.0%
CCN1CCc2c(OCC(=O)N3N=C(c4cccs4)CC3c3ccc(F)cc3)cccc2C1=O (stereo unspecified)	-2.9	1.8%	-0.9	?	9.28µM*
CCOc1ccc(-c2csc(NC(=O)C3CCCO3)n2)cc1 (stereo unspecified)	41.7*	-15.8%	11.0*	nt	55.4%
Cc1cccc(-c2nnc(SCC(=O)N3CCCC3)o2)c1	19.1*	-0.8%	92.5*	-10.5%	108.2%
Cc1cc(C(=O)Nc2c(C)nn(Cc3ccc(Cl)cc3)c2C)no1	-1.8	nt	-11.3	?	-3.1%
COc1ccc(C(=O)NC(=S)N2CCC(C)CC2)cc1	25.6*	-10.9%	41.3	-34.4%	nt
C=C(C)COc1ccc(-c2[nH]ncc2Oc2ccccc2OC)c(O)c1	12.7	-115.1%	12.4	11.2%	13.1µM*
O=C(CC1SCCNC1=O)Nc1cccc(C(F)(F)F)c1 (stereo unspecified)	7.8	?	27.1	3.9%[5.75 µM]	22.1%
O=C(N/N=C/c1c(O)n(CCc2ccc(F)cc2)c(=O)[nH]c1=O)c1ccccc1	14.0*	9.4%	52.8*	?	80.9%
CN(C)c1ccc(NC(=O)Nc2cccc3ccccc23)cc1	35.6*	12.9%	76.7*	?	39.9%
O=C(NCc1ccco1)/C(=C\c1ccc(F)cc1)NC(=O)c1ccco1	-1.8	23.4%	-7.3	0.8%	10.9%
COc1ccccc1NC(=O)C12CC3CC(C1)CC(c1ccc(C)cc1)(C3)C2	-4.0	21.2%	-1.3	66.4%	0.657µM*
COC(=O)CCCC1=CC2=C(c3ccccc3)C(=O)C(C)(OC(=O)C3CCCC3)C(=O)C2=CN1CC1CC1 (stereo unspecified)	0.3	1.6%	14.3	8.28µM*	?
SMILES	CHX counter	NS1 inh	Shiga inhibitor	Pf growth 96h	Pf growth 48h
COc1cccc(CC(Cc2nc3ccccc3[nH]2)c2nc3ccccc3[nH]2)c1 (stereo unspecified)	35.1*	nt	29.5	?	-24.6%
Cc1cc(C)c(NC(=O)COC(=O)c2nc3nccc(C)n3n2)c(Cl)c1	nt	nt	nt	1.2%	2.2%
CCOC(=O)C1=C(CS(=O)(=O)c2ccc(C)cc2)NC(=O)NC1c1cc(OC)c(O)c(OC)c1 (stereo unspecified)	-4.8	12.0%	-1.6	?	18.2%
CCOc1ccccc1C(=O)Nc1nnc(SCC(=O)Nc2cc(C)on2)s1	-2.9	1.5%	-1.4	47.4%	33.7%
CCCCCc1ccc(OCCOCCn2c[n+](C)c3ccccc32)c(CCCCC)c1	-5.8	nt	-13.3	-19.8%[1.15 µM]	2.94µM*
CCC1CCCCN1CCCNC(=O)c1ccc2c(c1)NC(=O)CS2 (stereo unspecified)	1.5	-7.5%	-2.7	24.4%	?
COC(=O)Cc1csc(N)n1	-1.2	-1.8%	21.8	?	8.5%
CCOc1ccc(CN(C(=O)c2oc3ccccc3c2C)C2CCS(=O)(=O)C2)cc1 (stereo unspecified)	8.1	-58.8%	-16.8	?	-39.7%
